In PubChem BioAssay (NCI) one finds growth data, which are given here for eight compounds.

About 83,000 compounds went through this panel and 20% of them were active in at least one assay; those are over-represented in the sample as a whole.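 Method: cells in 96-well plates; compound added at one concentration; 48 h incubation; percent growth measured; values under 10 scored active.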 Unmarked numbers belong to inactive results. Activity calls are given as the source filed them.

Test systems include SR leukemia; RPMI-8226 leukemia; OVCAR-8 ovarian; OVCAR-5 ovarian; OVCAR-4 ovarian; SK-OV-3 ovarian; IGROV1 ovarian; OVCAR-3 ovarian; HS 578T breast; NCI/ADR-RES ovarian; T-47D breast; BT-549 breast; MDA-MB-435 melanoma; SW-620 colon; MCF7 breast; HCT-116 colon; HCC-2998 colon; KM12 colon.
Holding throughout (test): NCI-60 one-dose screen, 48 h (100 = growth as untreated, 0 = no growth, -100 = all killed)
Details in all cases: 10 µM unless noted

On to `COc1ccc(C2=NN(C(C)=O)C(c3ccc(Oc4ccnc5cc(Cl)ccc45)c(OC)c3)C2)cc1` (centres undefined), for which the growth is 74.4% in the experiment on SR leukemia; 77.1% with RPMI-8226 leukemia; 24% with OVCAR-8 ovarian; 84.4% with OVCAR-5 ovarian; -17.2% (active) in the experiment with OVCAR-4 ovarian; 24.5% with SK-OV-3 ovarian. Besides, the growth with IGROV1 ovarian was 79.7%; in the experiment with OVCAR-3 ovarian, 37.1%; in the experiment on HS 578T breast, 58.9%; in the experiment on NCI/ADR-RES ovarian, 44.7%; in the experiment with T-47D breast it was 16.2%; with BT-549 breast it was 79.5%. Besides, the growth with MDA-MB-435 melanoma was 57%; in the experiment on SW-620 colon, 74.3%; in the experiment on MCF7 breast, 37.6%; in the experiment on HCT-116 colon, 25%; with HCC-2998 colon it was 57.2%; in the experiment with KM12 colon it was 72.9%.

As for `CCOC(=O)c1c(C)c2c(n1C)CSc1cc(S(=O)(=O)c3ccccc3)c(=O)[nH]c1-2`, the growth was 45% [100 µM] with SR leukemia; 28.9% [100 µM] in the experiment on RPMI-8226 leukemia; 34.4% [100 µM] in the experiment on OVCAR-8 ovarian; 62.4% [100 µM] with OVCAR-5 ovarian; 26.4% [100 µM] with OVCAR-4 ovarian; 26.8% [100 µM] with SK-OV-3 ovarian. Also, the growth with IGROV1 ovarian was 30.6% [100 µM]; with OVCAR-3 ovarian it was 18.5% [100 µM]; in the experiment with HS 578T breast it was 53.6% [100 µM]; with NCI/ADR-RES ovarian it was 18.6% [100 µM]; in the experiment with T-47D breast, 12.3% [100 µM]; in the experiment on BT-549 breast, 3.95% [100 µM] (active). Further, the growth was 19.3% [100 µM] with MDA-MB-435 melanoma; 35.9% [100 µM] with SW-620 colon; 13.8% [100 µM] with MCF7 breast; 11% [100 µM] in the experiment on HCT-116 colon; 20.3% [100 µM] in the experiment with HCC-2998 colon; 16.5% [100 µM] with KM12 colon.

`CC(C)CCSc1nc(Nc2ccccc2)c(C#N)c(-c2ccccc2)n1`: the growth in the experiment with SR leukemia is 27.2%; in the experiment on RPMI-8226 leukemia, 73.9%; in the experiment with OVCAR-8 ovarian it was 42.7%; in the experiment on OVCAR-5 ovarian, 64.9%; with OVCAR-4 ovarian it was -7.19% (active); with SK-OV-3 ovarian, 69.1%. Besides, the growth in the experiment with IGROV1 ovarian is 17.3%; in the experiment on OVCAR-3 ovarian, 57.6%; in the experiment with HS 578T breast, 14.3%; with NCI/ADR-RES ovarian, 52.4%; in the experiment on T-47D breast, 58.3%; in the experiment with BT-549 breast it was 62.1%. The growth in the experiment on MDA-MB-435 melanoma is 94%; in the experiment with SW-620 colon, 56.9%; in the experiment with MCF7 breast, 45.6%; in the experiment with HCT-116 colon it was 27.5%; with HCC-2998 colon it was 46.3%; with KM12 colon, 89.9%.

For `COc1ccc(/C=C/C(=O)c2ccc(Nc3nc(Nc4ccc(F)cc4)nc(Nc4ccc(Cl)cc4)n3)cc2)cc1`, the growth is -2.35% (active) in the experiment with SR leukemia; 58.5% in the experiment on RPMI-8226 leukemia; 97.1% in the experiment with OVCAR-8 ovarian; 111% in the experiment on OVCAR-5 ovarian; 98% in the experiment on OVCAR-4 ovarian; 122% in the experiment with SK-OV-3 ovarian. Further, the growth in the experiment with IGROV1 ovarian is 81.2%; in the experiment with OVCAR-3 ovarian, 113%; in the experiment on HS 578T breast it was 101%; in the experiment on NCI/ADR-RES ovarian it was 92.4%; in the experiment with T-47D breast, 67.3%; in the experiment on BT-549 breast it was 116%. Besides, the growth with MDA-MB-435 melanoma was 97.3%; with SW-620 colon it was 104%; in the experiment with MCF7 breast, 72.2%; with HCT-116 colon, 91.8%; in the experiment on HCC-2998 colon, 51.3%; with KM12 colon, 166%.

For `CCN1C(=O)N(CC)C2C1NN=c1s/c(=C\c3ccccc3Br)c(=O)n12` (centres undefined), the growth in the experiment with SR leukemia is 13.6%; with RPMI-8226 leukemia, 15.5%; in the experiment on OVCAR-8 ovarian it was 1.17% (active); in the experiment on OVCAR-5 ovarian, 28%; in the experiment with OVCAR-4 ovarian, 49.7%; in the experiment with SK-OV-3 ovarian, 38.1%. Further, the growth in the experiment on IGROV1 ovarian is 16.9%; in the experiment with OVCAR-3 ovarian it was 2.96% (active); with HS 578T breast, 16.1%; in the experiment with NCI/ADR-RES ovarian, 7.75% (active); in the experiment on T-47D breast it was 85.5%; in the experiment with BT-549 breast, 16.3%. Further, the growth in the experiment on MDA-MB-435 melanoma is -15.7% (active); in the experiment on SW-620 colon, 20.3%; in the experiment with MCF7 breast it was 13.6%; in the experiment on HCT-116 colon, 6.2% (active); with HCC-2998 colon, 10.7%; with KM12 colon, 10.3%.

With `CN1CCN(C(=O)c2cc(-c3ccc4ncnc(N5CCc6cc(F)c(Cl)cc65)c4c3)cnc2N)CC1`, the growth is 14.7% in the experiment on SR leukemia; -25.7% (active) in the experiment with RPMI-8226 leukemia; 10.3% in the experiment with OVCAR-8 ovarian; 9.22% (active) with OVCAR-5 ovarian; -12.7% (active) in the experiment on OVCAR-4 ovarian; 10.9% with SK-OV-3 ovarian. The growth with IGROV1 ovarian was -33.4% (active); in the experiment with OVCAR-3 ovarian, -42.8% (active); in the experiment with HS 578T breast it was -17.2% (active); in the experiment on NCI/ADR-RES ovarian, 8.74% (active); in the experiment with T-47D breast it was -1.85% (active); with BT-549 breast, -20.4% (active). The growth with MDA-MB-435 melanoma was -2.06% (active); with SW-620 colon, 4.9% (active); in the experiment on MCF7 breast, 4.21% (active); in the experiment on HCT-116 colon, -30.3% (active); in the experiment on HCC-2998 colon, -7.55% (active); with KM12 colon, 10.7%.

For `Cc1[nH]c(C(=O)Nc2ccc(C(N)=O)cc2NC(C)C)c(Cl)c1Cl`, the growth in the experiment with SR leukemia is 103%; in the experiment on RPMI-8226 leukemia, 87.8%; with OVCAR-8 ovarian, 92.4%; with OVCAR-5 ovarian, 104%; with OVCAR-4 ovarian, 92.4%; in the experiment on SK-OV-3 ovarian, 113%. In addition, the growth in the experiment on IGROV1 ovarian is 85.1%; in the experiment with OVCAR-3 ovarian, 96.3%; with HS 578T breast, 82.6%; in the experiment with NCI/ADR-RES ovarian, 88.2%; in the experiment on T-47D breast, 82.6%; in the experiment with BT-549 breast, 93%. For the same compound, the growth in the experiment on MDA-MB-435 melanoma is 101%; in the experiment with SW-620 colon, 96.1%; with MCF7 breast, 92%; with HCT-116 colon it was 81%; in the experiment with HCC-2998 colon it was 108%; with KM12 colon, 98.9%.

Regarding `COc1ccc(NC(=O)c2ccc(C(=O)Nc3ccc(OC)cc3OC)cc2)c(OC)c1`, the growth is 87.9% in the experiment with SR leukemia; 80.1% with RPMI-8226 leukemia; 44.5% with OVCAR-8 ovarian; 81.2% in the experiment on OVCAR-5 ovarian; 88.2% in the experiment on OVCAR-4 ovarian; 43.8% with SK-OV-3 ovarian. For the same compound, the growth in the experiment with IGROV1 ovarian is 54.7%; in the experiment with OVCAR-3 ovarian it was 90.6%; with HS 578T breast, 39.3%; in the experiment with NCI/ADR-RES ovarian, 79.6%; in the experiment on T-47D breast it was 71.9%; in the experiment on BT-549 breast, 43.6%. Moreover, the growth in the experiment with MDA-MB-435 melanoma was 93.3%; in the experiment on SW-620 colon, 97.9%; in the experiment with MCF7 breast it was 75.2%; with HCT-116 colon it was 78.1%; in the experiment with HCC-2998 colon it was 72.2%; in the experiment on KM12 colon, 103%.
